Compounds with a hit are over-represented: about 19% of the library has one in this group of screens.
ELG1 repair inh = ELG1-dependent DNA repair inhibition. HEK293T ELG1-luciferase reporter, luminescence, 16 h; DNA damage induced by 5-fluorouridine. Potency, µM (series often up to 46.1 µM), for the others: at the top dose activity change, negative = inhibition, most hits filed as inhibitors. hit rate 2.3% among 330,000. AID 504467; further: potency means the concentration at half of the fitted maximal effect; nearly all actives have a fitted effect of over 55% in size
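Quantitative HTS, concentration-response format. 2,000 cells/well co-treated with 5-fluorouridine and compound, 16 hr in 5% CO2 at 37 °C; ONE-Glo luminescence read after 30 min.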
HT1080NT lethal = kills 2HG-producing HT-1080-NT fibrosarcoma cells; HT-1080-NT fibrosarcoma viability, CellTiter-Glo ATP luminescence, 48 h; Potency, µM (titrated, usually from 46.1 µM), for inactives: top-dose activity, negative = less viability, hits mostly cytotoxic; hit rate 1.6% among 360,000; AID 686970;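 further: NT is the 2HG producing partner of a matched IDH1 knockdown line; potency means the concentration at half of the fitted maximal effect; 0% = DMSO-treated cells and -100% = media-only wells without cells; nearly all actives have a fitted effect of over 55% in size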
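HT-1080-NT; 750 cells/well; 5% FBS RPMI; 48 h compound, 37 degrees C; CellTiter-Glo luminescence; curve fitting and curve-class assignment.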
TDP1 cell CPT = growth inhibition of DT40 Tdp1-/-;hTDP1 cells with camptothecin (screen for TDP1 inhibitors); chicken DT40 Tdp1-/-;hTDP1 cells + 20 nM CPT, ATP luminescence, 48 h; Potency, µM (top dose mostly 46.2 µM), for inactives: top-dose activity change, negative = growth inhibition, hits mostly inhibitors; hit rate 12% among 420,000; further: potency means the concentration at half of the fitted maximal effect; nearly all actives have a fitted effect of over 55% in size
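Chicken DT40 Tdp1-/- cells stably complemented with human TDP1 were seeded at 400 cells/well in medium containing 20 nM camptothecin, exposed to pin-transferred compounds, and grown at 37 °C for at least 48 hr. Viability was read as ATP luminescence.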
DT40 TDP1 no CPT = qHTS for Inhibitors of human tyrosyl-DNA phosphodiesterase 1 (TDP1): qHTS in cells in absence of CPT; DT40 Tdp1-/- hTDP1 cells, no CPT, ATP luminescence, 48 h; Potency, µM (series often up to 46.2 µM), for inactives: at the top dose activity change, negative = growth inhibition, most hits filed as inhibitors; hit rate 15% among 420,000; further: potency means the concentration at half of the fitted maximal effect; nearly all actives have a fitted effect of over 55% in size
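Camptothecin absent (DMSO only). Human TDP1-complemented DT40 knockout cells, 400 cells/well, 37 °C for minimum 48 hr; ATP measured via CellTiter-Glo, 30 min dark incubation, luminescence.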
IL-1B inflam inh = inflammasome signaling inhibition, IL-1 beta readout | activity change, % at 57.5 µM | hit rate 4.7% among 360,000 | THP-1 LPS/ATP IL-1B secretion, AlphaLISA, 16 h; hits give low values; in the data active means activity change below about -50%; inconclusive means mostly about -30% to -49%
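THP-1 cells pretreated 1 hr with compounds (up to 57.5 uM final), then stimulated with LPS (250 ng/mL final) plus ATP (1.25 mM final); secreted IL-1B measured by AlphaLISA after 16 hr, decreased signal indicating inhibition.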
HT1080 IDH1KD tx = kills HT-1080 cells with IDH1 knockdown | HT-1080 IDH1 knockdown viability, ATP luminescence, 48 h | Potency, µM (highest dose often 46.1 µM), inactives show at the highest dose activity, negative = toxicity, most hits filed as cytotoxic | hit rate 2% among 360,000 | AID 686971;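 further: potency means the concentration at half of the fitted maximal effect; 0% = DMSO wells and -100% = cell-free medium wells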
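Cytotoxicity counter-line: IDH1KD HT-1080, 48 h, CellTiter-Glo. Curves classed by r2, magnitude and activity.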
* = called active by the depositor; ? = inconclusive; . = no result given; [ ] = dose if it differs, or a comment. Unless noted, the call rests on the fitted dose curve; in most records, active means well fitted curve in the direction sought with a large enough effect; inconclusive means small, poorly fitted or top-dose-only effect, or another doubt; inactive means no such curve, though single readings can be large; an effect the other way counts as inactive or inconclusive. Unless noted, on the % scale 0 is the no-effect control and ±100 the full control effect.

SMILES | ELG1 repair inh | HT1080NT lethal | TDP1 cell CPT | DT40 TDP1 no CPT | IL-1B inflam inh | HT1080 IDH1KD tx
Cc1ccccc1N=C1NN=C(c2ccccc2F)CS1 | ? | ? | ? | ? | -6 | -24%
CN(c1cccc(NC(=O)COc2ccc(Cl)cc2Cl)c1)S(C)(=O)=O | ? | -18% | 21µM* | ? | ? | ?
CCC1(C)Cc2ccccc2-c2nc(NCCO)[nH]c(=O)c21 (centres undefined) | 0% | -4% | ? | ? | 3 | -2%
COC(=O)c1ccccc1COc1cccn2c(N(C)C(=O)CCC3CCCC3)c(C)nc12 | . | -15% | ? | ? | -15 | -19%
CCOC(=O)Cc1c(C)nc2c(-c3cccc(Br)c3)cnn2c1C | -3% | -1% | ? | 21µM* | 7 | 0%
COc1ccccc1NS(=O)(=O)c1cc(NC(=O)c2cc(F)c(F)c(F)c2F)ccc1N1CCOCC1 | 1% | -11% | ? | 16µM* | -1 | -18%
COc1ccc(C(=O)NCC(c2ccc3c(c2)OCO3)N2CCOCC2)cc1OC (centres undefined) | . | . | -23% | ? | . | .
O=C(Nc1ccc(Br)cc1)c1cc(S(=O)(=O)N2CCc3ccccc32)ccc1F | . | . | 15µM* | 15µM* | . | .
CCCN1Cc2cccc(C(=O)Nc3ccc(C(C)=O)cc3)c2C1=O | . | . | -5% | -7% | . | .
COc1ccccc1CNC(=O)CS(=O)(=O)Cc1nc(-c2ccccc2C)oc1C | . | . | -9% | -25% | . | .
CCN(CC)CCN(C(=O)c1ccccc1OC)c1nc2ccc(F)cc2s1 | 7% | -8% | ? | ? | -25 | -11%
O=C(O)c1ccc(-c2sc(Nc3ccccc3)n[n+]2-c2ccccc2)cc1 | -2% | -16% | -1% | -5% | 92 | -18%
CCCCCCCCN1C(=O)[C@H](CC(=O)N2CCN(C(=O)OCC)CC2)C[C@@]2(C(=O)OC)CC(C)(C)CC=C12 | . | ? | 13µM* | 13µM* | -28 | ?
CC(C)Cc1nnc(NC(=O)CCC(=O)Nc2ccc(Cl)cc2)s1 | ? | 9% | 14% | -17% | 8 | -6%
CCCCNC(=O)C1(C)CCN1C(=O)c1ccccc1Br (centres undefined) | . | 17% | -1% | -5% | ? | 4%
Cc1ccccc1OCC(=O)Nc1ccc(C(=O)OCc2cc(=O)n3c(C)csc3n2)cc1 | . | . | -11% | -16% | . | .
COc1cccc(-c2nn(Cc3ccccc3)cc2CO)c1 | ? | -15% | 0% | -32% | 2 | -12%
CCOc1ccc(C(=O)N(CN2CCCC2=O)c2ccccc2)cc1 | 1% | 0% | -16% | ? | 7 | 6%
Cc1ccccc1NC(=O)c1ccc(OCc2c(C)noc2C)cc1 | -10% | 0% | ? | ? | 35 | -1%
CSc1ccc(Cn2nnc(C(=O)Nc3ccc(C)cc3Cl)c2N)cc1 | . | . | -24% | ? | . | .
Cn1ncc2c(=O)[nH]nnc21 | . | 11% | 25% | -2% | 1 | 11%
COCCCNc1nccn2ccnc12 | . | 24% | 11% | -2% | -11 | 8%
COc1ccc(S(=O)(=O)NC2CC(=O)N(c3ccc4c(c3)OCCO4)C2)cc1 (centres undefined) | 7% | 6% | 6% | 0% | 32 | 1%
CCCCCOC(=O)C1=C(C)Nc2nnnn2C1c1ccccc1Cl (centres undefined) | ? | 13µM* | ? | 21µM* | 9 | 21µM*
CCOc1ccc(N(CC(=O)N2CCN(c3ccc(F)cc3)CC2)S(=O)(=O)c2c(C)noc2C)cc1 | 3% | -2% | 26µM* | ? | -24 | -7%
SMILES | ELG1 repair inh | HT1080NT lethal | TDP1 cell CPT | DT40 TDP1 no CPT | IL-1B inflam inh | HT1080 IDH1KD tx
CC1CN(S(=O)(=O)c2cccc(C(=O)NCC(c3cccs3)N3CCOCC3)c2)CC(C)O1 (centres undefined) | . | 1% | -17% | -8% | 39 | 5%
O=C1C=C(Nc2ccc(Cl)cc2)CC(c2ccc(Cl)cc2)C1 (centres undefined) | ? | ? | ? | ? | -85* | -21%
CC(C)(CNC(=O)c1cnn(-c2nccc(-c3cc4ccccc4o3)n2)c1C1CC1)N1CCOCC1 | . | . | -8%[9.04 µM] | -4% | . | .
O=C(C=Cc1cccs1)c1ccc(Cl)s1 | . | -19% | -5% | ? | -16 | -2%
CCCCOc1ccc(C2=NC(c3ccccc3)=Nc3ccc(OC)cc3N2)cc1 | . | . | 16µM* | 23µM* | . | .
COc1cccc(CNC(=O)c2cc(S(=O)(=O)N3CCOCC3)cn2C)c1 | 18% | 0% | 21µM* | 1% | ? | -4%
O=S(=O)(c1ccc(NC(=S)NC23CC4CC(CC(C4)C2)C3)cc1)N1CCCCC1 | . | 0% | ? | 21µM* | -3 | 2%
COc1ccc(C(=O)Nc2ccc3nc(N4CCC(C)CC4)cc(C)c3c2)cc1 | . | . | 23µM* | 16µM* | . | .
Cn1nc(CC(=O)Nc2cccc3ncccc23)c2ccccc2c1=O | 7.3µM* | -10% | 13µM* | 21µM* | 54 | ?
Cc1nc2ccc(C(=O)NCCc3c[nH]c4ccccc34)cn2c1N(C)C(=O)CCc1ccccc1 | . | 1% | 23µM* | 23µM* | -5 | -18%
Cc1ccc(-c2n[nH]c(=S)n2C)cc1 | 8% | -1% | 26µM* | 16µM* | -5 | -5%
COc1ccccc1CN(C)C(=O)CN1C(=O)c2ccccc2C1=O | 7% | 6% | 22% | 1% | 18 | 4%
CCN(C(=O)COC(=O)c1cc([N+](=O)[O-])ccc1N1CCOCC1)c1ccccc1 | 1% | 1% | ? | 15µM* | -1 | ?
O=C1/C(=C/c2cccnc2)SC(=S)N1N1CCOCC1 | 0% | 6% | ? | -27% | 26 | 2%
CCOC(=O)C1=C(O)/C(=C/c2ccc(CNC(=O)C(=O)Nc3ccc(C)cc3)o2)N=C1C | ? | 11% | ? | 6.5µM* | 1 | 10%
